Only some compounds are listed: those with a hit (about 19% of all), similar ones and a draw of the others.
HT1080 IDH1KD tx: HT-1080 IDH1 knockdown cell toxicity (counter line). HT-1080 IDH1 knockdown viability, ATP luminescence, 48 h. Potency, µM (series often up to 46.1 µM), hits mostly cytotoxic. hit rate 2% among 360,000. AID 686971
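CellTiter-Glo luminescence after 48 h compound exposure at 37 degrees C of IDH1-knockdown HT-1080 cells in 5% FBS RPMI. %Activity scaled between DMSO wells and cell-free media wells, with curves fitted and assigned curve classes.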
IL-1B inflam inh: inhibitors of inflammasome signaling (IL-1 beta secretion); THP-1 LPS/ATP IL-1B secretion, AlphaLISA, 16 h; active compounds read low; activity change, % at 57.5 µM; hit rate 4.7% among 360,000; AID 743279; in the data active = activity change below about -50%; inconclusive = mostly about -30% to -49%
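THP-1 cells pretreated 1 hr with compounds (up to 57.5 uM final), then stimulated with LPS (250 ng/mL final) plus ATP (1.25 mM final); secreted IL-1B measured by AlphaLISA after 16 hr, decreased signal indicating inhibition.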
TDP1 cell CPT: DT40-hTDP1 cell growth loss with CPT | AID 686979 | chicken DT40 Tdp1-/-;hTDP1 cells + 20 nM CPT, ATP luminescence, 48 h | Potency, µM (top dose mostly 46.2 µM), actives largely listed as inhibitors | hit rate 12% among 420,000; also: nearly all actives have a fitted effect of over 55% in size
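Chicken DT40 Tdp1-/- cells stably complemented with human TDP1 were seeded at 400 cells/well in medium containing 20 nM camptothecin, exposed to pin-transferred compounds, and grown at 37 °C for at least 48 hr. Viability was read as ATP luminescence.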
TDP1 cell noCPT: qHTS for Inhibitors of human tyrosyl-DNA phosphodiesterase 1 (TDP1): qHTS in cells in absence of CPT; hit rate 15% among 420,000; AID 686978, 2013; DT40 Tdp1-/- hTDP1 cells, no CPT, ATP luminescence, 48 h; Potency, µM (titrated, usually from 46.2 µM), usual class: inhibitors; also: nearly all actives have a fitted effect of over 55% in size
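No-CPT arm: Tdp1-/-;hTDP1 DT40 cells (400/well) plus compounds, incubated ≥48 hr at 37 °C. Readout CellTiter-Glo luminescence.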
HT1080-NT tox: kills 2HG-producing HT-1080-NT fibrosarcoma cells | HT-1080-NT fibrosarcoma viability, CellTiter-Glo ATP luminescence, 48 h | Potency, µM (top dose mostly 46.1 µM), actives largely listed as cytotoxic | hit rate 1.6% among 360,000;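 also: NT is the 2HG producing partner of a matched IDH1 knockdown line; nearly all actives have a fitted effect of over 55% in size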
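Read-out is CellTiter-Glo luminescence after 10 minutes at room temperature, following 48 hours' compound treatment of HT-1080-NT cells (750 cells/well, RPMI, 5% FBS, 37 degrees C).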
Numbers stand for hits; - = inactive; ? = inconclusive; . = no result shown. Unless noted, calls follow the shape of the dose curve; as a rule, active = well fitted curve in the direction sought with a large enough effect; inconclusive = small, poorly fitted or top-dose-only effect, or another doubt; inactive = no such curve, though single readings can be large; an effect the other way counts as inactive or inconclusive.

SMILES | HT1080 IDH1KD tx | IL-1B inflam inh | TDP1 cell CPT | TDP1 cell noCPT | HT1080-NT tox
CC(C)c1ccc(OCC(=O)NC(C)c2ccccc2)cc1 (stereo not drawn) | - | - | - | ? | -
OC[C@@H]1CN(Cc2ccc(Cl)cc2)C[C@H](n2cnc3c(NC4CCC4)ncnc32)O1 | - | -85 | ? | ? | -
Cc1cc(C)n2nc(SCc3nnc(-c4ccccc4Br)o3)nc2n1 | - | - | - | ? | -
Cc1c(C=O)c2ccccn2c1C(=O)c1cccs1 | - | - | ? | ? | -
COc1ccccc1-c1nc2cc3ccccc3cc2nc1-c1ccccc1OC | - | - | ? | ? | -
O=C(/C=C/c1ccc2c(c1)OCO2)Nc1nncs1 | 1µM | - | - | - | ?
CCN(CCO)Cc1cc(=O)oc2c(C)c(C)ccc12 | - | - | - | - | -
CCOC(=O)Cn1nnnc1CN(CCc1ccccc1)Cc1cc2cc(CC)ccc2[nH]c1=O | ? | - | 18.4µM | ? | -
CCCCc1ccc(NS(=O)(=O)c2cc3c4c(c2)CC(=O)N4CCC3)cc1 | . | . | 15µM | 12µM | .
COc1ccccc1N(C(=O)c1cncc(Br)c1)c1nc(-c2ccc(C)cc2)cs1 | - | - | 20.6µM | 18.4µM | -
Cn1cccc1C(=O)N1CCC2(CC1)CN(C(=O)Nc1ccccc1)C2 | . | . | - | - | .
N#Cc1c(N)nc2c(c1-c1cccs1)CCCC2 | - | - | - | - | -
Cc1sc2ncnc(N3CCN(c4ncccn4)CC3)c2c1C | - | ? | 23µM | ? | -
CN(Cc1ccccc1)C(=O)CCCn1c(=O)c2cccn2c2cccnc21 | - | - | - | - | -
O=C(COC(=O)c1cc([N+](=O)[O-])ccc1Cl)NC1CCCC1 | - | - | - | - | -
COC(=O)c1ccc(C(=O)OC)c(NC(=O)c2ccc(-c3ccccc3)s2)c1 | . | . | - | - | .
CSCCC(NS(=O)(=O)c1ccc(Cl)cc1)C(=O)OCC(=O)N1CCOCC1 (stereo not drawn) | - | - | - | - | -
O=C(Nc1ccc(-c2cn3cccnc3n2)cc1)c1ccccc1F | . | . | ? | 16µM | .
COc1ccc(OC)c(NC(=O)CN2CCC(C(=O)c3ccc(C)cc3)CC2)c1 | ? | - | 26µM | 21µM | -
COc1cc(C(CCN2CCCC(C)C2)c2c(OC)cc(OC)c3c(-c4ccccc4)cc(=O)oc23)cc(OC)c1OC (stereo not drawn) | ? | - | ? | 18µM | 18µM
O=C(Oc1ccccc1)N1CCCCC1 | - | ? | - | - | -
O=C(C[n+]1ccccc1)N/N=C/c1ccc(Cl)cc1 | - | - | - | - | -
Cc1cc(CNC(=O)c2cnn(-c3ncc4c(n3)-c3ccccc3CC4)c2C2CC2)on1 | . | . | 16µM | ? | .
COc1ccc2cc(C(=O)C3CCCN(C(=O)c4snnc4C)C3)ccc2c1 (stereo not drawn) | - | ? | 16µM | 23µM | -
CC12CN(S(=O)(=O)c3ccccc3)CC(C)(CN(S(=O)(=O)c3ccccc3)C1)C2 | - | - | 2.31µM | ? | -
SMILES | HT1080 IDH1KD tx | IL-1B inflam inh | TDP1 cell CPT | TDP1 cell noCPT | HT1080-NT tox
OC[C@@H]1CN(Cc2ccc3c(c2)OCO3)C[C@H](n2cnc3c(NC4CCCC4)ncnc32)O1 | - | -72 | ? | ? | -
NS(=O)(=O)c1ccc(NC(=O)/C=C/c2ccco2)cc1 | - | - | - | - | -
COc1ccc(NC(=O)N(Cc2cc3ccc(OC)cc3[nH]c2=O)CC2CCCO2)cc1 (stereo not drawn) | ? | - | 18µM | 13µM | ?
CCOc1ccccc1NC(=O)c1c(NC(=O)c2ccccc2)sc2c1CCCC2 | . | . | 4.11µM | ? | .
O=C(NCCc1ccccc1)c1ccc(CS(=O)(=O)Cc2ccccc2F)o1 | - | - | - | ? | -
O=S(=O)(N[C@H]1C[C@@H](NS(=O)(=O)OCC(Cl)(Cl)Cl)C2CCCCC21)OCC(Cl)(Cl)Cl (stereo partly drawn) | - | - | ? | 23µM | -
c1ccc(CCNc2nc(-c3ccccn3)cs2)cc1 | - | - | ? | 7.3µM | -
CCOC(=O)c1ccc(N2C(=O)CC(SCC(=O)Nc3ccc(S(N)(=O)=O)cc3)C2=O)cc1 (stereo not drawn) | - | - | 23.1µM | ? | -
CCSc1ncc(Cl)c(C(=O)Nc2ccc(S(N)(=O)=O)cc2)n1 | - | -59.4 | - | ? | -
